{
  "source": "paper PMC5540273",
  "about": "(PLoS ONE, 2017);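 also: kd values determined as follow-up on hits from a single-replicate KINOMEscan panel screen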",
  "key": {"[1]": {"system": "FLT4"}, "[2]": {"system": "KIT"}, "[3]": {"system": "GAK"}, "[4]": {"system": "GRK1"}, "[5]": {"system": "GRK4"}, "[6]": {"system": "GRK7"}, "[7]": {"system": "INSR"}, "[8]": {"system": "HIPK2"}, "[9]": {"system": "HIPK4"}, "[10]": {"system": "INSRR"}, "[11]": {"system": "T1, JNK2", "T1 construct": "gene MAPK9"}, "[12]": {"system": "T2, JNK3", "T2 construct": "gene MAPK10"}, "[13]": {"system": "IRAK4"}, "[14]": {"system": "JAK1(JH2domain-pseudokinase)"}, "[15]": {"system": "JAK2(JH1domain-catalytic)"}, "[16]": {"system": "KIT-autoinhibited"}},
  "data": [
    {"compound": "COc1cc2nccc(Nc3ccc(OCc4ccc(NC(C)=O)cc4)cc3)c2cc1OC.Cl", "note": "[GW440135]", "values": [
      {"measurement": "Kd", "setting": "[1]", "value": 480, "unit": "nM"},
      {"measurement": "Kd", "setting": "[2]", "value": 7.4, "unit": "nM"}
    ]},
    {"compound": "Cc1cccc(-c2cc(-c3c[nH]nc3-c3ccccn3)ccn2)c1", "note": "[GW679395]", "values": [
      {"measurement": "Kd", "setting": "[3]", "value": 130, "unit": "nM"}
    ]},
    {"compound": "OCCCNc1nccc(-c2c(-c3cccc(C(F)(F)F)c3)nn3cc(C(F)(F)F)ccc23)n1", "note": "[GW630813]", "values": [
      {"measurement": "Kd", "setting": "[4]", "value": "> 10000", "unit": "nM"}
    ]},
    {"compound": "CN1C(=O)C(Nc2cc(Cl)c(O)c(Cl)c2)=C(c2ccc(Cl)cc2)C1=O", "note": "[SB-404321]", "values": [
      {"measurement": "Kd", "setting": "[5]", "value": "> 10000", "unit": "nM"}
    ]},
    {"compound": "CCn1c(-c2ccoc2)nc2cnccc21", "note": "[SB-733887]", "values": [
      {"measurement": "Kd", "setting": "[6]", "value": "> 10000", "unit": "nM"},
      {"measurement": "Kd", "setting": "[7]", "value": "> 10000", "unit": "nM"}
    ]},
    {"compound": "Nc1n[nH]c2nnc(-c3ccccc3)c(-c3ccccc3)c12", "note": "[GW554060]", "values": [
      {"measurement": "Kd", "setting": "[8]", "value": 410, "unit": "nM"}
    ]},
    {"compound": "Cn1c(=O)c(F)c(Nc2ccc(I)cc2F)c2c(=O)n(OC[C@H](O)CO)cnc21", "values": [
      {"measurement": "Kd", "setting": "[9]", "value": "> 10000", "unit": "nM"}
    ]},
    {"compound": "COc1cc2ncn(-c3cc(OCc4ccncc4)c(C(N)=O)s3)c2cc1OC", "note": "[GSK336313]", "values": [
      {"measurement": "Kd", "setting": "[10]", "value": "> 10000", "unit": "nM"}
    ]},
    {"compound": "Nc1nc(-c2ccccc2F)c(-c2ccnc3ccccc23)s1", "note": "[GW560459]", "values": [
      {"measurement": "Kd", "setting": "[7]", "value": "> 10000", "unit": "nM"},
      {"measurement": "Kd", "setting": "[11]", "value": 1200, "unit": "nM"},
      {"measurement": "Kd", "setting": "[12]", "value": 610, "unit": "nM"}
    ]},
    {"compound": "Fc1cccc(CSc2nnc(-c3ccc4c(c3)CCO4)o2)c1", "values": [
      {"measurement": "Kd", "setting": "[13]", "value": "> 10000", "unit": "nM"}
    ]},
    {"compound": "Cc1cc(Nc2nc(-c3cccc(C)n3)nc3ccccc23)ccn1", "note": "[GW872411]", "values": [
      {"measurement": "Kd", "setting": "[14]", "value": 410, "unit": "nM"}
    ]},
    {"compound": "Nc1nc(N)c2nc(-c3ccccc3)[nH]c2n1", "note": "[SKF-12778]", "values": [
      {"measurement": "Kd", "setting": "[14]", "value": 150, "unit": "nM"}
    ]},
    {"compound": "O=c1cc(N2CCOCC2)nc2n(Cc3ccc(F)c(Cl)c3)ccn12", "note": "[GSK2297099]", "values": [
      {"measurement": "Kd", "setting": "[15]", "value": "> 10000", "unit": "nM"}
    ]},
    {"compound": "CN(C)c1cc(-c2ccc3c(N)n[nH]c3c2)nc(N)n1", "note": "[GSK2219329]", "values": [
      {"measurement": "Kd", "setting": "[16]", "value": "> 10000", "unit": "nM"}
    ]}
  ]
}
